# Unmarked numbers belong to inactive results. Results filed as inconclusive are left out. Calls of active or inactive are those of the source. Unless noted, calls come from the whole dose curve; as a rule, active = well fitted curve in either direction with a large enough effect (not every such curve was filed as active); inconclusive = small, poorly fitted or top-dose-only effect, or another doubt; inactive = flat fitted curve, though single readings scatter.
# What was measured:
# [1] = AP1 Signaling Pathway (AID 357); conditions: ME-180 AP-1-bla reporter, EGF-induced, beta-lactamase ratio, 5 h; at 17.2 µM (top of the series) unless noted;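 note: ME-180 reporter cells stimulated with EGF at its EC50 level; % is set by controls: 0 for no effect and ±100 for the full control effect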
# How it was run: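 Beta-lactamase reporter under AP-1 response element, ME-180 background. Stimulus: EC50 EGF. Compound exposure 5 h, 37 °C. Detection: CCF4, 2.5 h RT, 460/530 nm. Values: AC50 from titration.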
# [2] = NFAT Signaling Pathway (AID 444); conditions: Jurkat NFAT-bla M1, carbachol, beta-lactamase ratio, 5 h; at 17.2 µM (top of the series) unless noted;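 note: carbachol stimulus at about its EC50 of 1 µM final; % is set by controls: 0 for no effect and ±100 for the full control effect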
# How it was run: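 Jurkat cells with NFAT-driven β-lactamase reporter and co-expressed M1 receptor, stimulated with carbachol (final 1 uM, ~EC50), compound titration, 5 h at 37 °C. CCF4 loaded 1 h at RT; 460/530 nm ratio gave %activity and AC50.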
# [3] = Stat Signaling Pathway (AID 446); conditions: ME-180 SIE beta-lactamase reporter, IL-6 stimulated, 5 h; at 17.2 µM (top of the series) unless noted;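 note: ME-180 cervical cancer cells given 40 pM IL-6 alongside compound; SIE-controlled beta-lactamase reporter measured as 460/530 nm FRET emission ratio; % is set by controls: 0 for no effect and ±100 for the full control effect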
# How it was run: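 ME-180 SIE-bla cells; overnight plating; cpd + IL-6 40 pM, 5 h, 37 C; LiveBLAzer 2.5 h RT; 460/530 nm emission ratio. Normalized to 300 pM IL-6 and 125 nM JAK inhibitor controls.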
# [4] = biological target: Glucocorticoid receptor (Homo sapiens) (UniProt P04150); assay: GR-GFP Redistribution (AID 450;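 active = compounds whose dose series gives a full or clear partial fitted curve of increased nuclear translocation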; note: potency is the fitted concentration of half-maximal effect)
# [5] = qHTS Assay for Identification of Small Molecule Agonists for Hypoxia Response Element Signaling Pathway (AID 914; active = well fitted activation curve with a large enough effect in the signal ratio, with a control signal flat, not every such curve was filed as active; the % refers to the signal ratio; note: potency is the fitted concentration of half-maximal effect; for activation: % of control where 0% means no effect); conditions: ME-180 (cervical carcinoma) HRE-bla reporter, beta-lactamase ratio, CoCl2, 17 h; activation: active compounds read high
# How it was run: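 AC50 values come from titration-series %Activity, taken as the 460/530nm ratio of CCF4 fluorescence (excitation 405nm). CellSensor HRE-bla ME-180 cells were treated 17 hours at 37 C with compound plus an EC50 level of CoCl2.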
# Sequence of Glucocorticoid receptor (Homo sapiens) (P04150 whole entry, looked up): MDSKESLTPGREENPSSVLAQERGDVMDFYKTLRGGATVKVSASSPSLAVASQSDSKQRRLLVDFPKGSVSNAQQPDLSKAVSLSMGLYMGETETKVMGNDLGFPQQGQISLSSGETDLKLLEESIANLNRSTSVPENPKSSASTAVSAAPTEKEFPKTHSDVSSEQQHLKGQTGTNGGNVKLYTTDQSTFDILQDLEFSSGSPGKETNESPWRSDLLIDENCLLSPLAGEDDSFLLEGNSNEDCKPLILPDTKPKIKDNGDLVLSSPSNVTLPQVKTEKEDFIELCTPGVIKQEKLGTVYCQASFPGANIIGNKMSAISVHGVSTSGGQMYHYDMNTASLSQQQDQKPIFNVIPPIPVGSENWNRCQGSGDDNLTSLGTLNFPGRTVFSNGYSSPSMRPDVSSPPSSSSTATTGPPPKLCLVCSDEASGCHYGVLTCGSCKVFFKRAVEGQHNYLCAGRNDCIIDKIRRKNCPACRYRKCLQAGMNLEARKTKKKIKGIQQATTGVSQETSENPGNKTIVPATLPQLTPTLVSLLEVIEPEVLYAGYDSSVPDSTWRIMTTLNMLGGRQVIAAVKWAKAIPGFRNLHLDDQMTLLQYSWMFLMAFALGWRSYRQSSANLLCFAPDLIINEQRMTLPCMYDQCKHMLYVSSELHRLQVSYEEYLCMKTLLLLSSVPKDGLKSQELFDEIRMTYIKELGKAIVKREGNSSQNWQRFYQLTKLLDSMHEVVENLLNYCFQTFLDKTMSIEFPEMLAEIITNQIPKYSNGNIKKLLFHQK
Compound,"activity change, negative = inhibition [1] [%]","activity change, negative = inhibition [2]","activity, negative = inhibition [3] [%]",Potency [4] [µM],activation [5] [%],Potency [5]
COc1cc(-c2cc(C(F)(F)F)n3ncc(C(=O)O)c3n2)cc(OC)c1OC,3.69,3.34%,1.42,> 20.6,13.9,–
CC(=O)N1CCN(c2nc(CC(C)C)c3c(c2C#N)CCC3)CC1,-24.1,-8.91%,-3.38,> 20.6,24.5,–
CCN(CC)CCN1C(=O)C(O)=C(C(=O)c2cc3ccccc3o2)C1c1cccnc1 (stereo not given),4.98,-3.08%,2.38,> 20.6,11.5,–
CC(=O)CCn1c(=O)n(CCC(C)=O)c(=O)n(CCC(C)=O)c1=O,5.12,6.61%,-1.84,> 20.6,11.1,–
CCSC(SCC)[C@H](O)[C@@H](O)[C@H](O)[C@H](O)CO,-0.356,8.22%,10.1,> 20.6,9.48,–
COc1ccc2c(c1)c(C(=O)CN1CCOCC1)c(C)n2C,12,0.787%,10.6,> 20.6,8.25,–
CC(C)OC(=O)C(CC(=O)O)NCc1ccccc1 (stereo not given),-7.38,10.6%,5.04,> 20.6,19.8,–
CCCC(=O)N(Cc1cc2ccccc2[nH]c1=O)c1ccccc1OC,-6.44,22.4%,5.08,> 20.6,-13.3,–
COC(=O)C1=C(N)Oc2cc(C)oc(=O)c2C1c1ccncc1 (stereo not given),-9.84,4.62%,0.284,> 20.6,12.2,–
CCOc1ccc(Cn2c(O)cc(=O)[nH]c2=O)cc1,11.9,2.3%,5.06,> 20.6,5.51,–
Cc1cccc(-n2ncc3c(NCc4ccco4)ncnc32)c1,-15.1,-12.4%,-20.3,> 20.6,8.46,–
CCOc1ccc(/C(O)=C2/C(=O)C(=O)N(CCN(CC)CC)C2c2ccco2)cc1 (stereo not given),-1.27,-3.29%,6.33,> 20.6,-14.8,–
CCCCOc1nc2ccccc2nc1C(C#N)C(=O)NC1CCCCC1 (stereo not given),8.43,-13.6%,25.7,> 20.6,–,12.6 µM (active)
CCOc1ccc(CSC(CC(=O)O)C(=O)O)cc1 (stereo not given),-0.441,-5.85%,11.1,> 20.6,14.8,–
Cc1cc(=O)oc(C)c1C(=O)Nc1cccc2nonc12,-1.38,11.1%,-0.713,> 20.6,1.4,–
C=CCc1cccc(/C=N/c2ncn[nH]2)c1O,-5.91,-19.8%,5.03,> 20.6,26.2,–
CC(C)CNC(=O)c1c(N)n(/N=C/c2cccnc2)c2nc3ccccc3nc12,9.25,329% [activator] (active),16.6,> 20.6,–,10 µM (active)
CCOC(=O)CSc1nnc(C)c(=O)[nH]1,12.3,-0.387%,-1.23,> 20.6,-0.909,–
NC(=O)CSc1nc(N)c2c3c(sc2n1)CCCCC3,-2.28,-8.37%,-4.35,> 20.6,-10.3,–
Cc1nn(-c2ccccc2)c2c1C(=O)NC(=O)C(C)(C)C2,-3.8,0.783%,3.56,> 20.6,-11.1,–
CCOC(=O)C(C(=O)OCC)N(C#N)c1nc(SC)nc(N(C)C)n1,-8.06,-23.5%,-8.92,> 20.6,-11.1,–
COc1ccccc1C1/C(=C(\O)c2ccc3c(c2)OCCO3)C(=O)C(=O)N1CCCN(C)C (stereo not given),8.19,-5.11%,4.48,> 20.6,-1.93,–

# — PubChem BioAssay (NCATS)
